Measured values: PubChem BioAssay (NCATS)
Records with an inconclusive call do not appear. The source made the active and inactive calls. The call rests on the fitted dose curve; in most records, active means well fitted curve in the direction sought with a large enough effect; inconclusive means small, poorly fitted or top-dose-only effect, or another doubt; inactive means no such curve, though single readings can be large; an effect the other way counts as inactive or inconclusive.

What was measured:
[1] = Quantitative High-Throughput drug screen in 47 multiple myeloma cell lines against the NCATS MIPE library collection: FR4_PLB cell viability assay (AID 1918924; further: nearly all actives have a fitted effect of over 35% in size; further: potency means the concentration at half of the fitted maximal effect)
Procedure, shortened: (§1)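 Luminescent ATP measurement with CellTiter-Glo gives viability, scaled between DMSO-only wells (100%) and media-only wells (0%). Cells, 500 per well, faced library compounds for 48 hours at 37C.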

[2] = Quantitative High-Throughput drug screen in 47 multiple myeloma cell lines against the NCATS MIPE library collection: EJM_DSMZ cell viability assay (AID 1918926; further: nearly all actives have a fitted effect of over 30% in size; further: potency means the concentration at half of the fitted maximal effect)
Procedure, shortened: (§2)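 Steps: seed 500 cells per well; pin-transfer MIPE 4.0 library; incubate 48 h at 37C, 5% CO2, humidified; add CellTiter-Glo, 5 min room temperature; read luminescence.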

[3] = Quantitative High-Throughput drug screen in 47 multiple myeloma cell lines against the NCATS MIPE library collection: ARP1_JJKsccF8 cell viability assay (AID 1918928; further: nearly all actives have a fitted effect of over 40% in size)
Procedure, shortened: (§3)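 Luminescence from CellTiter-Glo, taken after 5 min at room temperature, reports cellular ATP as viability. Cells (500 per well) had been treated 48 h at 37 °C with MIPE 4.0 compounds, scaled between DMSO and medium-only controls.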

[4] = Quantitative High-Throughput drug screen in 47 multiple myeloma cell lines against the NCATS MIPE library collection: JJN3_DSMZ cell viability assay (AID 1918966; further: nearly all actives have a fitted effect of over 50% in size)
Procedure, shortened: as §2

[5] = Quantitative High-Throughput drug screen in 47 multiple myeloma cell lines against the NCATS MIPE library collection: H1112_PLB cell viability assay (AID 1918967; further: nearly all actives have a fitted effect of over 30% in size; further: potency means the concentration at half of the fitted maximal effect)
Procedure, shortened: as §2

[6] = Quantitative High-Throughput drug screen in 47 multiple myeloma cell lines against the NCATS MIPE library collection: KMS12BM_JCRB cell viability assay (AID 1918971); further: nearly all actives have a fitted effect of over 35% in size; further: potency means the concentration at half of the fitted maximal effect
Procedure, shortened: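 Myeloma cell lines, 500 cells per well, exposed to MIPE 4.0 library compounds for 48 h at 37C, 5% CO2. Viability from ATP by CellTiter-Glo luminescence; normalised to DMSO (100%) and media-only (0%) wells.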

[7] = Quantitative High-Throughput drug screen in 47 multiple myeloma cell lines against the NCATS MIPE library collection: Delta47_JCRB cell viability assay (AID 1918925; further: nearly all actives have a fitted effect of over 45% in size; further: potency means the concentration at half of the fitted maximal effect)
Procedure, shortened: as §2

[8] = Quantitative High-Throughput drug screen in 47 multiple myeloma cell lines against the NCATS MIPE library collection: AMO1_DSMZ cell viability assay (AID 1918927; further: nearly all actives have a fitted effect of over 30% in size; further: potency means the concentration at half of the fitted maximal effect)
Procedure, shortened: as §2

[9] = Quantitative High-Throughput drug screen in 47 multiple myeloma cell lines against the NCATS MIPE library collection: Karpas620_DSMZ cell viability assay (AID 1918959); further: nearly all actives have a fitted effect of over 30% in size; further: potency means the concentration at half of the fitted maximal effect
Procedure, shortened: as §1

[10] = Quantitative High-Throughput drug screen in 47 multiple myeloma cell lines against the NCATS MIPE library collection: KMM1_JCRB cell viability assay (AID 1918960); further: nearly all actives have a fitted effect of over 30% in size; further: potency means the concentration at half of the fitted maximal effect;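 on viability (% of DMSO): 100% = DMSO-treated cells and 0% = medium-only wells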
Procedure, shortened: as §3

[11] = Quantitative High-Throughput drug screen in 47 multiple myeloma cell lines against the NCATS MIPE library collection: KHM11_PLB cell viability assay (AID 1918962); further: nearly all actives have a fitted effect of over 35% in size; further: potency means the concentration at half of the fitted maximal effect
Procedure, shortened: as §1

[12] = Quantitative High-Throughput drug screen in 47 multiple myeloma cell lines against the NCATS MIPE library collection: JIM3_ECACC cell viability assay (AID 1918963; further: nearly all actives have a fitted effect of over 35% in size; further: potency means the concentration at half of the fitted maximal effect)
Procedure, shortened: as §1

[13] = Quantitative High-Throughput drug screen in 47 multiple myeloma cell lines against the NCATS MIPE library collection: JIM1_ECACC cell viability assay (AID 1918964)
Procedure, shortened: as §2

[14] = Quantitative High-Throughput drug screen in 47 multiple myeloma cell lines against the NCATS MIPE library collection: KMS27_JCRB cell viability assay (AID 1918970); further: nearly all actives have a fitted effect of over 30% in size; further: potency means the concentration at half of the fitted maximal effect
Procedure, shortened: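 Myeloma cells (500 per well) were exposed to MIPE 4.0 compounds for 48 h at 37 °C, 5% CO2; viability was read as ATP luminescence with CellTiter-Glo, normalized to DMSO-only (100%) and media-only (0%) wells.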

[15] = Quantitative High-Throughput drug screen in 47 multiple myeloma cell lines against the NCATS MIPE library collection: ARD_JJKsccE7 cell viability assay (AID 1918929; further: potency means the concentration at half of the fitted maximal effect)
Procedure, shortened: as §2

[16] = Quantitative High-Throughput drug screen in 47 multiple myeloma cell lines against the NCATS MIPE library collection: Karpas417_ECACC cell viability assay (AID 1918961); settings: Karpas417 myeloma viability, CellTiter-Glo ATP luminescence, 48 h; viability (% of DMSO): at 45.8 µM (top of the series) unless noted
Procedure, shortened: as §2

[17] = Quantitative High-Throughput drug screen in 47 multiple myeloma cell lines against the NCATS MIPE library collection: INA6_PLB cell viability assay (AID 1918965; further: nearly all actives have a fitted effect of over 55% in size; further: potency means the concentration at half of the fitted maximal effect)
Procedure, shortened: as §2

[18] = Quantitative High-Throughput drug screen in 47 multiple myeloma cell lines against the NCATS MIPE library collection: Karpas25_ECACC cell viability assay (AID 1918968; further: nearly all actives have a fitted effect of over 35% in size; further: potency means the concentration at half of the fitted maximal effect)
Procedure, shortened: as §2

Cc1c(C)c2c(c(C)c1O)CCC(C)(COc1ccc(CC3SC(=O)NC3=O)cc1)O2 (stereo unspecified)
inactive: Potency [1] | Potency [2] | Potency [3] | Potency [4] | Potency [5] | Potency [6]

O=c1n(CCCN2CCN(c3cccc(Cl)c3)CC2)nc2ccccn12
inactive: Potency [7] | Potency [2] | Potency [8] | Potency [3] | Potency [9] | Potency [10] | Potency [11] | Potency [12] | Potency [13] | Potency [5] | Potency [14]

Cc1c(CCOc2ccc(C(=O)O)cc2)c2cc(Cl)ccc2n1C(c1ccccc1)c1ccccc1
active: Potency [18] 20.9 µM | Potency [6] 16.6 µM
inactive: Potency [1] | Potency [8] | Potency [15] | Potency [9] | Potency [10] | Potency [16] | Potency [11] | Potency [12] | Potency [13] | Potency [17] | Potency [5]

CCCCCCCc1ccc(CCc2cccc(O)c2C(=O)O)cc1
active: Potency [12] 20.9 µM | Potency [18] 20.9 µM | Potency [6] 0.332 µM
inactive: Potency [1] | Potency [2] | Potency [8] | Potency [9] | Potency [13]

Nc1nc2c(ncn2COCCO)c(=O)[nH]1
inactive: Potency [1] | Potency [2] | Potency [3] | Potency [9] | Potency [10] | Potency [11] | Potency [12] | Potency [14]

Cn1cnc([N+](=O)[O-])c1Sc1ncnc2nc[nH]c12
inactive: Potency [16] | Potency [6]
active: Potency [1] 0.418 µM | Potency [15] 1.18 µM | Potency [10] 2.96 µM | Potency [12] 14.8 µM | Potency [17] 5.26 µM | Potency [5] 10.5 µM | Potency [18] 16.6 µM

NC(=O)C1CCCc2c1[nH]c1ccc(Cl)cc21 (stereo unspecified)
inactive: Potency [1] | Potency [3] | Potency [12] | Potency [5] | Potency [18]
active: Potency [8] 14.8 µM | Potency [9] 18.7 µM | Potency [11] 14.8 µM | Potency [6] 1.66 µM

CCC(=O)N[C@H]1CC[C@H](C(=O)N(C)c2ccc(-c3nc4ccccc4o3)cc2)C1
inactive: Potency [6]
active: Potency [7] 8.33 µM | Potency [2] 16.6 µM | Potency [8] 11.8 µM | Potency [15] 11.8 µM | Potency [12] 8.33 µM | Potency [17] 14.8 µM | Potency [5] 11.8 µM | Potency [18] 7.43 µM | Potency [14] 20.9 µM

O=C1CCc2cc(OCCCCc3nnnn3C3CCCCC3)ccc2N1
inactive: Potency [1] | Potency [2] | Potency [8] | Potency [9] | Potency [10] | Potency [12] | Potency [13] | Potency [14]
active: viability (% of DMSO) [16] 113%

C1COC(NC(C2CC2)C2CC2)=N1
inactive: Potency [1] | Potency [2] | Potency [11] | Potency [5]
active: Potency [17] 9.35 µM

NS(=O)(=O)c1cc2c(cc1Cl)NC=NS2(=O)=O
inactive: Potency [1] | Potency [8] | Potency [3] | Potency [15] | Potency [9] | Potency [10] | Potency [12] | Potency [13] | Potency [17] | Potency [5] | Potency [18] | Potency [14]

CC(=O)Oc1ccccc1C(=O)O
inactive: Potency [1] | Potency [3] | Potency [10] | Potency [18] | Potency [14]
active: Potency [2] 8.33 µM | Potency [5] 7.43 µM

COc1ccc(CC2=NN3C([C@@H](CCc4ccccc4)[C@@H](C)O)=NC(C)C3C(=O)N2)cc1OC (stereo partly specified)
inactive: Potency [1] | Potency [8] | Potency [3] | Potency [9] | Potency [10] | Potency [4] | Potency [5] | Potency [18] | Potency [14] | Potency [6]

N#Cc1ccc(C(c2ccc(C#N)cc2)n2cncn2)cc1
active: Potency [1] 14.8 µM | Potency [15] 6.62 µM | Potency [9] 18.7 µM

CCc1ccc(CCOc2ccc(CC3SC(=O)NC3=O)cc2)nc1 (stereo unspecified)
inactive: Potency [1] | Potency [8] | Potency [15] | Potency [10] | Potency [11] | Potency [12] | Potency [13] | Potency [17] | Potency [5] | Potency [18] | Potency [14]
